Consider 22 compounds from PubChem BioAssay (EPA / NIEHS).

SMILES strings stand for the structures. Where “and” joins values, the source holds several entries; their conditions need not be identical. Identical values can stand only once. Results filed as inconclusive are left out. Calls of active or inactive are those of the source. Rule for the calls, unless noted: active = hit-call score of the fitted dose curve at least 0.9, where 1 is the maximum; inactive = score below 0.9.

The AC50 is the concentration at which the activity in the assay is half-maximal.

The nature of one assay: STM_H9_OrnithineISnorm_perc: Stemina devTOX quickPredict H9 human embryonic stem cell (hESC)-based Assay for Ornithine (ORN) Metabolite Biomarker, Normalized (AID 2283712).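 Note: ornithine released into spent medium during last day measured by mass spectrometry.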 The method in brief:
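Cells: undifferentiated H9 hESC. Dosing: 72 h, media replaced every 24 h. Sample: final 24-h conditioned media, 40% acetonitrile. Read: UPLC-HRMS ornithine area vs 13C standard, % DMSO control.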
For the compound `CCOC1Oc2ccc(OS(C)(=O)=O)cc2C1(C)C` (stereo not given), the AC50 is 86.3 µM (active).
As for `Oc1ccc(Cl)cc1Cc1ccccc1`, the result was inactive.
For `CC(C)(C)C(O)/C(=C\c1ccc(Cl)cc1Cl)n1cncn1` (stereo not given), the AC50 was 69.4 µM (active).
Take `O=S(=O)(O)C(F)(F)C(F)(F)C(F)(F)C(F)(F)C(F)(F)C(F)(F)C(F)(F)C(F)(F)F`: the result was inactive.
Turning to `O=C(NC(=O)c1c(F)cccc1F)Nc1ccc(OC(F)(F)C(F)OC(F)(F)F)c(Cl)c1` (stereo not given), the result was inactive.
In the case of `CCC(C)Nc1c([N+](=O)[O-])cc(C(C)(C)C)cc1[N+](=O)[O-]` (stereo not given), the outcome was inactive.
The same measure, in the same setting: to `CC(C)OC(=O)Nc1cccc(Cl)c1` belongs “inactive”.
Regarding `O=S1OCC2C(CO1)C1(Cl)C(Cl)=C(Cl)C2(Cl)C1(Cl)Cl` (stereo not given), the AC50 is 36.1 µM (active).
Turning to `CCOCN(C(=O)CCl)c1c(C)cccc1CC`, the result was inactive.
`CC1(c2ccc(Oc3ccccc3)cc2)OC(=O)N(Nc2ccccc2)C1=O` (stereo not given): the AC50 is 4.54 µM (active).
Take `CCC(C)(NC(=O)c1cc(Cl)c(C)c(Cl)c1)C(=O)CCl` (stereo not given): the AC50 is 19.6 µM (active).

Another assay in a line: STM_H9_CystineISnorm_perc: Stemina devTOX quickPredict H9 human embryonic stem cell (hESC)-based Assay for Cystine (CYSS) Metabolite Biomarker, Normalized (AID 2283713). The method in brief: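 Secreted cystine was measured by UPLC-HRMS in H9 hESC medium after 72h compound exposure with 24-hourly replenishment. Values are standard-normalized areas relative to 0.1% DMSO.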
Turning to `CCOC1Oc2ccc(OS(C)(=O)=O)cc2C1(C)C` (stereo not given), the AC50 is 83 µM (active).
Turning to `Oc1ccc(Cl)cc1Cc1ccccc1`, the result was inactive.
Take `CC(C)(C)C(O)/C(=C\c1ccc(Cl)cc1Cl)n1cncn1` (stereo not given): the AC50 was 79.6 µM (active).
For the compound `O=S(=O)(O)C(F)(F)C(F)(F)C(F)(F)C(F)(F)C(F)(F)C(F)(F)C(F)(F)C(F)(F)F`, the outcome was inactive.
Still for that read-out and setting: next, `O=C(NC(=O)c1c(F)cccc1F)Nc1ccc(OC(F)(F)C(F)OC(F)(F)F)c(Cl)c1` (stereo not given): “inactive”; `CCC(C)Nc1c([N+](=O)[O-])cc(C(C)(C)C)cc1[N+](=O)[O-]` (stereo not given): “inactive”.
Regarding `CC(C)OC(=O)Nc1cccc(Cl)c1`, the AC50 is 11.1 µM (active).
The same measure, in the same setting: next, `O=S1OCC2C(CO1)C1(Cl)C(Cl)=C(Cl)C2(Cl)C1(Cl)Cl` (stereo not given): 82 µM (active).
With `CCOCN(C(=O)CCl)c1c(C)cccc1CC`, the outcome was inactive.
For `CC1(c2ccc(Oc3ccccc3)cc2)OC(=O)N(Nc2ccccc2)C1=O` (stereo not given), the AC50 was 2.42 µM (active).
The same measure, in the same setting: to `CCC(C)(NC(=O)c1cc(Cl)c(C)c(Cl)c1)C(=O)CCl` (stereo not given) belongs 23.9 µM (active).

A short description of another assay: STM_H9_OrnCyssISnorm_ratio: Stemina devTOX quickPredict H9 human embryonic stem cell (hESC)-based Assay for Ornithine (ORN):Cystine (CYSS) Ratio (AID 2283714; active = hit-call score of the fitted dose curve at least 0.9, where 1 is the maximum). The method in brief: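 Undifferentiated H9 hESCs were exposed to compound for 72h with media and chemical replaced every 24h. Final 24-h conditioned media were deproteinized and analysed by UPLC-HRMS. ORN and CYSS peak areas were normalized to C13 internal standards and the ratio taken versus 0.1% DMSO.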
As to `CCOC1Oc2ccc(OS(C)(=O)=O)cc2C1(C)C` (stereo not given), the half-maximal activity concentration (AC50) is 84.3 µM (active).
Regarding `Oc1ccc(Cl)cc1Cc1ccccc1`, the outcome was inactive.
`CC(C)(C)C(O)/C(=C\c1ccc(Cl)cc1Cl)n1cncn1` (stereo not given): the AC50 is 74.4 µM (active).
On to `O=S(=O)(O)C(F)(F)C(F)(F)C(F)(F)C(F)(F)C(F)(F)C(F)(F)C(F)(F)C(F)(F)F`, for which the result was inactive.
Turning to `CC(C)OC(=O)Nc1cccc(Cl)c1`, the AC50 is 11.7 µM (active).
Regarding `O=S1OCC2C(CO1)C1(Cl)C(Cl)=C(Cl)C2(Cl)C1(Cl)Cl` (stereo not given), the AC50 was 77.1 µM (active).
Same read-out and setting: next, `CC1(c2ccc(Oc3ccccc3)cc2)OC(=O)N(Nc2ccccc2)C1=O` (stereo not given): 3.15 µM (active); `CCC(C)(NC(=O)c1cc(Cl)c(C)c(Cl)c1)C(=O)CCl` (stereo not given): 22.9 µM (active).

Another assay can be described thus: CEETOX_H295R_MTT_cell_viability: Viability Assessment in the CeeTox HT-H295R MTT Assay (AID 2283718).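 For AC50: curve fitted both ways so AC50 may mark viability loss or gain.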 The method in brief:
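H295R cells prestimulated 48 h with 10 uM forskolin, then exposed 48 h to test chemical (0.1% DMSO final). Viability by MTT (0.5 mg/ml, 4 h, 37 C), absorbance 570/650 nm; percent change versus DMSO, bidirectional fit.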
With `Clc1ccccc1-c1nnc(-c2ccccc2Cl)nn1`, the compound was called inactive.
Take `Oc1ccc(Cl)cc1Cc1ccccc1`: the call was inactive.
In the case of `O=[N+]([O-])/N=C1\NCCN1Cc1ccc(Cl)nc1`, the outcome was inactive.
Consider `N#Cc1c(Cl)c(Cl)c(Cl)c(C#N)c1Cl`, for which the result was inactive.
As for `CCN(CC)C(=O)SCc1ccc(Cl)cc1`, the outcome was inactive.
On the same count and under the same terms, to `CC(C)N(C(=O)COc1nnc(C(F)(F)F)s1)c1ccc(F)cc1` belongs “inactive”; to `O=[N+]([O-])c1c(Cl)c(Cl)c(Cl)c(Cl)c1Cl`, “inactive”; to `CC(C)(C)C(O)/C(=C\c1ccc(Cl)cc1Cl)n1cncn1` (stereo not given), “inactive”.
The same measure, in the same setting: to `CNC(=O)Oc1cccc(N=CN(C)C)c1` belongs “inactive”.
Consider `O=C(NC(=O)c1c(F)cccc1F)Nc1ccc(OC(F)(F)C(F)OC(F)(F)F)c(Cl)c1` (stereo not given), for which the concentration at half-maximal activity (AC50) is 1.97 µM (active).
Still for that read-out and setting: next, `CCC(C)Nc1c([N+](=O)[O-])cc(C(C)(C)C)cc1[N+](=O)[O-]` (stereo not given): 46.9 µM (active).
`CC(C)OC(=O)Nc1cccc(Cl)c1`: the outcome was inactive.
For the compound `CCCN(CCC)c1c([N+](=O)[O-])cc(C(F)(F)F)cc1[N+](=O)[O-]`, the call was inactive.
On the same count and under the same terms, next, `CCS(=O)(=O)c1cccnc1S(=O)(=O)NC(=O)Nc1nc(OC)cc(OC)n1`: “inactive”.
Consider `C[C@H]1[C@H](c2ccc(Cl)cc2)SC(=O)N1C(=O)NC1CCCCC1`, for which the AC50 was 0.000405 µM (active).

The next assay is described as follows: Tanguay_ZF_120hpf_ActivityScore_legacy: (Legacy) Oregon State University Tanguay Lab 120 Hour Post-fertilization zebrafish Assay Score for Activity (AID 2283742; active = hit-call score of the fitted dose curve at least 0.9, where 1 is the maximum;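 for AC50: static exposure from 6 hpf until 120 hpf at 28 °C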). The method in brief: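 Tropical 5D wild-type zebrafish embryos, dechorionated with pronase at 4 hpf, were exposed singly from 6 hpf to 120 hpf statically at 28C in 0.64% DMSO. Malformations and mortality were scored as binary by brightfield, with the activity score combining 18 morphology components.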
With `CCOC1Oc2ccc(OS(C)(=O)=O)cc2C1(C)C` (stereo not given), the result was inactive.
`Clc1ccccc1-c1nnc(-c2ccccc2Cl)nn1`: the outcome was inactive.
Regarding `Oc1ccc(Cl)cc1Cc1ccccc1`, the AC50 is 37.1 µM (active) and 23.4 µM (active) and 22.3 µM (active).
For the compound `O=[N+]([O-])/N=C1\NCCN1Cc1ccc(Cl)nc1`, the compound was classed as inactive.
For `N#Cc1c(Cl)c(Cl)c(Cl)c(C#N)c1Cl`, the AC50 is 45 µM (active).
On to `CCN(CC)C(=O)SCc1ccc(Cl)cc1`, for which the compound was classed as inactive.
As for `CC(C)N(C(=O)COc1nnc(C(F)(F)F)s1)c1ccc(F)cc1`, the compound was called inactive.
Still for that read-out and setting: to `O=[N+]([O-])c1c(Cl)c(Cl)c(Cl)c(Cl)c1Cl` belongs “inactive”.
With `CC(C)(C)C(O)/C(=C\c1ccc(Cl)cc1Cl)n1cncn1` (stereo not given), the AC50 was 94.2 µM (active).
Regarding `CNC(=O)Oc1cccc(N=CN(C)C)c1`, the compound was classed as inactive.
Still for that read-out and setting: next, `O=C(NC(=O)c1c(F)cccc1F)Nc1ccc(OC(F)(F)C(F)OC(F)(F)F)c(Cl)c1` (stereo not given): “inactive”; `CCC(C)Nc1c([N+](=O)[O-])cc(C(C)(C)C)cc1[N+](=O)[O-]` (stereo not given): “inactive”.
With `CC(C)OC(=O)Nc1cccc(Cl)c1`, the AC50 was 39.2 µM (active).
Regarding `CCCN(CCC)c1c([N+](=O)[O-])cc(C(F)(F)F)cc1[N+](=O)[O-]`, the compound was called inactive.
On the same count and under the same terms, to `OCCOc1ccccc1` belongs “inactive”; to `O=S1OCC2C(CO1)C1(Cl)C(Cl)=C(Cl)C2(Cl)C1(Cl)Cl` (stereo not given), “inactive”.
As for `CCOCN(C(=O)CCl)c1c(C)cccc1CC`, the AC50 is 46 µM (active).
As for `C[C@H]1[C@H](c2ccc(Cl)cc2)SC(=O)N1C(=O)NC1CCCCC1`, the outcome was inactive.
With `CC1(c2ccc(Oc3ccccc3)cc2)OC(=O)N(Nc2ccccc2)C1=O` (stereo not given), the call was inactive.
On to `CCC(C)(NC(=O)c1cc(Cl)c(C)c(Cl)c1)C(=O)CCl` (stereo not given), for which the compound was called inactive.
